Assay results as given in PubChem BioAssay (NCI).
Compounds without any hit were thinned out: in the full panel of roughly 83,000, 20% have a hit.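 Compound tested at a single concentration for 48 hours in 96-well plates; a percent growth value below 10 was scored as active.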 Active and inactive are the calls of the source.

tested on: MDA-MB-468 breast; assay: NCI-60 one-dose screen, 48 h (100 = growth as untreated, 0 = no growth, -100 = all killed); details: 10 µM unless noted

Row | SMILES | growth
1 | O=C(O)c1nn(Cc2ccc(Cl)cc2)c2ccccc12 | 105% (inactive)
2 | O=C1NC(=O)C(=Cc2cn(CCCCCCn3c4ccccc4c(=O)c4ccccc43)c3ccccc23)C(=O)N1 | -26% (active)
3 | CO[C@H]1[C@H](O[C@@H]2C[C@@H]3C/C=C/C(=O)O[C@@H](CO)C[C@H](O)[C@@H]4C[C@H](C)[C@H](C/C=C\C=C\[C@H](C)C[C@H](C2)O3)O4)O[C@@H](C)[C@H](O)[C@H]1O | -4.8% (active)
4 | COc1cc2ncnc(Nc3ccc(F)c(Cl)c3)c2cc1OCC(=O)N1CCN(C)CC1 | -32.4% (active)
5 | CC(=O)[O][Hg][c]1nc2c(c(=O)n(C)c(=O)n2C)n1C | 102% (inactive)
6 | C=CCc1cc2c(cc1OCC)OCO2 | 101% (inactive)
